test: MRP1 drug-resistance reversers in H69AR cells – cell-based, doxorubicin co-treatment, pilot screen (AID 601); details: H69AR cells + 2 uM doxorubicin, CellTiter-Glo, 72 h; measured here: viability with 2 uM doxorubicin; at 10 µM; stronger effect = lower value

Question: Which viability does the source give for `CC1/C(=N/O)C(CN(C)C)C2CC1C2(C)C` (centres undefined) here?
Answer: 76.3%

Question: With `O=C(Nc1cccc(F)c1)c1ccc2c(c1)OCO2` as the compound, how does the viability read?
Answer: 83.7%

Question: Which viability does the source give for `COc1ccccc1N=Cc1nc(-c2ccccc2)oc1OC(C)=O` here?
Answer: 76.8%

Question: Which viability does the source give for `CC(=O)Nc1ccc(S(=O)(=O)NCc2cn3c(C)csc3n2)cc1` here?
Answer: 81.3%

Question: Which viability does the source give for `O=C(c1ccccc1Br)N1CCN(c2ccccc2)CC1` here?
Answer: 88.9%

Question: With `COc1cccc(OC)c1C(=O)Nc1ccc(CN2CCCCC2)cc1` as the compound, how does the viability read?
Answer: 80.4%

Question: With `O=C(Cn1nnc(-c2ccccc2)n1)Nc1ccccc1N1CCOCC1` as the compound, how does the viability read?
Answer: 92.5%

Question: For `CCCCSc1cc(C)nc2ncnn12`, which viability is on record?
Answer: 102%

Question: Which viability does the source give for `COCCn1c(C)cc(C(=O)COC(=O)CCN2C(=O)c3ccccc3C2=O)c1C` here?
Answer: 91.1%

Question: With `Cc1cc(=O)n(CC(C)C)c(O)c1C#N` as the compound, how does the viability read?
Answer: 104%

Question: For `Cc1nc2cc(Cl)ccc2n1CCO`, which viability is on record?
Answer: 84.4%

Question: For `CCCN1CCN(C(=O)Cn2c(=O)oc3cc(S(=O)(=O)NCc4ccccc4)ccc32)CC1`, which viability is on record?
Answer: 87.5%

Question: Which viability does the source give for `COc1ccc2cc(C#N)c(SCC(=O)N3CCCC3)nc2c1` here?
Answer: 75.5%

Question: With `CCn1c(=O)cc(OCC(=O)NC2CCCCC2)c2ccccc21` as the compound, how does the viability read?
Answer: 77.5%

Question: With `CC(C(=O)Nc1ccccc1-c1ccccc1)N1CCN(C(=O)c2ccco2)CC1` (centres undefined) as the compound, how does the viability read?
Answer: 65.8%

Question: Which viability does the source give for `Cc1c(C(=O)NCc2cccnc2)sc2ncn(CC(=O)N3CCCCC3C)c(=O)c12` (centres undefined) here?
Answer: 95.8%

Question: For `O=C(c1cn(-c2ccccc2)nc1-c1cccs1)N1CCN(c2ccccn2)CC1`, which viability is on record?
Answer: 85.1%

Question: For `CCOc1ccc2[nH]c(=O)c(C(c3nnnn3Cc3ccco3)N3CCC(C)CC3)cc2c1` (centres undefined), which viability is on record?
Answer: 87.7%

Question: For `c1ccc(-c2nnc(-c3ccco3)n2-c2ccccc2)cc1`, which viability is on record?
Answer: 98.6%
